Measured values as given in PubChem BioAssay (Tox21).
Results filed as inconclusive are left out. A call without a number means that no potency is given here. A number with no mark means an inactive call. Active and inactive are the calls of the source. The call rests on the fitted dose curve.

Assay: p53 small molecule agonists, cell-based qHTS assay with human liver microsomes (AID 1963577);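 further: p53 response element beta-lactamase reporter cells with liver microsomes plus NADPH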
Method in brief: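 p53RE-bla cells; 5 h settle, 37 C/5% CO2; cpd + HLM 0.5 mg/mL + NADPH 0.5 mg/mL (final); 16 h 37 C; LiveBLAzer 2 h RT dark; fluorescence readout.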

Structure (SMILES) | Potency | activation
CCN(CC)c1ccc2c(c1)Oc1cc(N(CC)CC)ccc1C21OC(=O)c2ccccc21 | inactive | 
O=C(Nc1ccc(Cl)c(Cl)c1)c1cc(Cl)cc(Cl)c1O | inactive | 
CCCCCCCCCCCCCCC[C@H](O)[C@@H](N)CO | inactive | 
COCCOC(=O)CC#N | inactive | 
CC(=O)NCCCS(=O)(=O)O | inactive | 
CCCCCCNC(=O)n1cc(F)c(=O)[nH]c1=O | inactive | 
O=C(O)Cc1cc(I)c(Oc2cc(I)c(O)c(I)c2)c(I)c1 | inactive | 
C=COCCOCCOC=C | inactive | 
O=[N+]([O-])c1cc(C2CCCCC2)c(O)c([N+](=O)[O-])c1 | inactive | 
O=S(=O)(O)c1cc(S(=O)(=O)O)c2ccc3c(S(=O)(=O)O)cc(S(=O)(=O)O)c4ccc1c2c43 |  | -0.621% [at 13.5 µM]
CCN1CCN(C(=O)N[C@@H](C(=O)N[C@@H]2C(=O)N3C(C(=O)O)=C(CSc4nnnn4C)CS[C@H]23)c2ccc(O)cc2)C(=O)C1=O | inactive | 
CC(C)(C)c1cc(O)c(C(C)(C)C)cc1O | inactive | 
CS(=O)(=O)CCNCc1ccc(-c2ccc3ncnc(Nc4ccc(OCc5cccc(F)c5)c(Cl)c4)c3c2)o1 | inactive | 
CCCCCCCCOC(=O)c1cc(O)c(O)c(O)c1 | inactive | 
O=C(Cl)c1ccc(F)c(Cl)c1 | inactive | 
CCCOc1sc(C(=O)N2CCC(c3cc(CN)ccc3F)CC2)c(C)c1Br | inactive | 
O=C(OCCc1ccccc1)c1ccccc1 | inactive | 
CC=O | inactive | 
